Assay outcomes: PubChem BioAssay, several laboratories
In the library only some 4.4% were active in any assay of this set; here they are far more common.
NFkB transloc inh = inhibitors of IL-1B driven NFkB p65 nuclear import, primary screen, imaging, HUVEC, IL-1B stimulus, high-content imaging | HUVEC IL-1B NFkB p65 nuclear translocation imaging | inhibition, % at 2 µM | 94,000 tested, 0.43% active;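 active means inhibition above about 30% together with a positive call from visual inspection of the well image, limit read from the data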;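 further: nuclear over cytoplasmic p65 intensity ratio measured by imaging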
Cav3 T inh = Cav3.2 calcium influx blockers – cell-based, Fluo-4 calcium fluorescence, FDSS, MLSMR library, primary screen. Cav3.2-expressing cells; hits give low values. B-score at 10 µM. 100,000 tested, 4% active;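 active means single-dose well whose peak fluorescence ratio is a statistical outlier from its plate by either plate-standardised score or position-corrected B-score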
HUVEC tox IL1B = cytotoxicity in IL-1B stimulated HUVEC, primary screen, cytotoxicity control for IL-1B NFkB translocation project, imaging, Hoechst nuclear count, IL-1B stimulus; HUVEC cell count loss; cell count reduction, % at 2 µM; 94,000 tested, 0.41% active;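 active means cell count reduction more than 3 SD above the screen-wide mean, cut at about 70% in these data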
NFkB transloc pot = enhancers of NFkB p65 translocation in HUVEC – imaging, IL-1B stimulus, high-content imaging, primary screen | HUVEC IL-1B NFkB p65 nuclear translocation imaging | activation, % at 2 µM | 94,000 tested, 0.3% active | AID 819, 2007;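 active means activation above 40%, about the mean plus 3 SD, also judged a hit on visual image review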;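 further: percent activation is computed from the nuclear over cytoplasmic p65 intensity ratio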
A number is an active result; n = inactive; x = no result shown.

SMILES	NFkB transloc inh	Cav3 T inh	HUVEC tox IL1B	NFkB transloc pot
COc1ccc(C(=O)CSc2nnc(COc3ccc(C#N)cc3)n2-c2ccccc2)cc1	n	n	n	n
O=C1c2ccccc2C(=O)N1c1cccc(-c2nc3ccccc3o2)c1	n	n	n	n
Cc1cc(C)cc(CC(Cc2nc3ccccc3[nH]2)c2nc3ccccc3[nH]2)c1 (stereo not drawn)	n	-6.67	n	n
CCN(CC)S(=O)(=O)c1cccc(C(=O)N[C@H](C(=O)NCc2ccc(Cl)cc2)C(C)C)c1	n	-9.8	n	n
N#Cc1c(-c2ccccc2)nc2n(-c3ccccc3)nc(C(=O)Nc3ccccc3)n2c1=O	n	n	n	n
CCCCCCCCOC(=O)C1=C(C)Nc2nnnn2C1c1cccs1 (stereo not drawn)	n	n	n	n
Cc1cccc2sc(NC(=O)C3c4ccccc4Oc4ccccc43)nc12	n	-3.3	x	x
Cc1ccc(-n2nnnc2-c2cnc(N3CCCC3)nc2C(F)(F)F)cc1	n	-4.5	n	n
COc1ccc(NS(=O)(=O)c2ccc(NS(=O)(=O)c3ccc(SC)cc3)cc2)c(OC)c1	n	-4.91	n	n
CC(C)(C)c1cc(S(=O)(=O)CCc2ccccn2)cc(C(C)(C)C)c1F	n	-4	n	n
CCCCCCCOC(=O)C1=C(C)Nc2ncnn2C1c1cccs1 (stereo not drawn)	n	n	n	41
COc1cccc(NC2c3ccccc3C(=O)N2Cc2ccco2)c1 (stereo not drawn)	n	n	n	n
C/C(Cl)=C\Cn1c(N2CCCC2)nc2c1c(=O)[nH]c(=O)n2C	n	3.5	n	n
COc1ccccc1/C=C/C(=O)NCC(=O)N/N=C/c1cc(Br)ccc1OC	n	-9.3	n	n
Cc1ccc(N)c(C(O)(C(F)(F)F)C(F)(F)F)c1	n	n	n	n
COc1ccccc1OC(=O)c1cc(Cl)nc2ccccc12	n	n	n	n
Cc1cc(C)cc(SCc2noc(C(=O)NCCC(C)C)c2C(=O)NCCC(C)C)c1	x	n	x	x
COC(=O)C1=C(C(=O)OC)[C@@H]2N(C)c3ccc(OC)cc3[C@@]23C[C@@H](C(=O)OC)N(C(=O)c2cc(C)oc2C)C3=N1	x	n	x	x
O=C(NCc1ccccn1)NC12CC3CC(CC(C3)C1)C2	95	n	89	n
CCOC(=O)c1[nH]c2ccc(OC)cc2c1NC(=O)CN1CCSCC1	n	n	n	n
COc1ccc(C(=O)n2c(SC)nc3cc4c(cc32)OCCO4)cc1	n	n	n	n
CCCCn1c(CN2CCN(C(=O)OCC)CC2)nc2c1c(=O)[nH]c(=O)n2C	n	n	n	n
CCOP(=O)(c1ccccc1)c1nc(-c2ccccc2Cl)oc1N1CCCCC1 (stereo not drawn)	n	-10.6	n	n
Cc1cccc(CN(C)CCc2ccccn2)c1	n	n	n	n
CCCCN(Cc1ccccc1)S(=O)(=O)c1cc(Br)cc2c1N(C(C)=O)C(C)C2 (stereo not drawn)	n	-3.26	n	n
SMILES	NFkB transloc inh	Cav3 T inh	HUVEC tox IL1B	NFkB transloc pot
COC(=O)c1sc2cnccc2c1N	n	n	78	n
Cc1ccc(CN(C(=O)c2csnn2)C(C(=O)NC2CCCC2)c2ccc(C)o2)cc1 (stereo not drawn)	n	n	n	n
CCCn1c(SCC(=O)Nc2ccccc2Oc2ccccc2)n[nH]c1=O	n	n	n	n
Cc1ccc(-n2cc(C(C)(C)C)[nH]c2=S)cc1	n	n	n	n
COc1cc(OC)cc(C(=O)N(Cc2nc(-c3cccc(C)c3)no2)C(C)C)c1	n	-6.71	n	n
Cn1cccc1Cc1nnc(SCC(N)=O)n1-c1ccc(F)cc1	n	n	n	n
CC1CCN(S(=O)(=O)c2cccc(C(=O)NCc3cccs3)c2)CC1	n	-7.3	n	n
CCOc1ccc(C(=O)Nc2c3c(nn2C(C)(C)C)CSC3)cc1OCC	n	-3.3	n	n
O=C(c1ccco1)N(CC1CCCO1)c1nc(-c2ccccc2)cs1 (stereo not drawn)	n	-3.1	n	n
Cc1[nH]c2ccccc2c1NC(=O)CN1CCN(c2cccc(C(F)(F)F)c2)CC1	n	-8.17	n	n
COc1ccccc1OCC(=O)N(Cc1nc(-c2ccccc2)no1)C1CCCCC1	n	-8.13	n	n
CC1CCCCC1NC(=O)c1ccc(N2CCCC2=O)cc1 (stereo not drawn)	n	-5.1	n	n
Cc1csc(SCC(=O)Nc2ccc(Cl)cn2)n1	x	-5.1	x	x
O=C(CSc1nc2nc(-c3cccs3)cc(C(F)(F)F)c2c(=O)[nH]1)NCc1ccco1	n	-3.97	n	n
CC(C)N(Cc1nc(-c2ccccc2)no1)C(=O)C1CCCCC1	n	n	n	n
Cc1ccc(S(=O)(=O)NC(CC(=O)O)c2ccccc2)cc1 (stereo not drawn)	n	n	n	n
O=C(Nc1ccc(S(=O)(=O)N2CCCCCC2)cc1)c1ccc(Br)o1	n	-3.15	n	n
C=CCOC(=O)C1=C(C)NC(SCC)=C(C#N)C1c1ccc(Cl)cc1 (stereo not drawn)	n	-7.5	n	n
COc1ccc(CC(=O)Nc2ccc(-c3nnc(-c4ccccc4)o3)cc2)cc1OC	91	n	n	n
CC(=O)Nc1nonc1NC(=O)c1ccc(C(C)(C)C)cc1	n	n	n	n
c1cncc(-c2nnc3sc(C4CCCCC4)nn23)c1	n	3.2	n	n
O=C(c1cc(C2CC2)nc2ccccc12)N1N=C(C(F)F)CC1(O)C(F)F (stereo not drawn)	n	n	n	n
CCOCCOC(=O)c1ccc(-n2cncn2)nc1	n	n	n	n
COc1ccc(C2SCC(=O)N2c2c(C)n(C)n(-c3ccccc3)c2=O)c(OC)c1 (stereo not drawn)	n	n	n	n
CC(C)CC(=O)Nc1nc(=S)ss1	n	-5.64	n	n
SMILES	NFkB transloc inh	Cav3 T inh	HUVEC tox IL1B	NFkB transloc pot
O=C(CCSc1ccc(Cl)cc1)NC12CC3CC(CC(C3)C1)C2	n	n	n	n
COc1ccccc1-c1nc(-c2ccncc2)no1	n	n	n	n
O=C(Oc1ccc(Cl)c2cccnc12)c1ccco1	n	n	n	n
O=C(CSC1=NCCS1)Nc1ccc(S(=O)(=O)N2CCCCCC2)cc1	n	-4.4	n	n
CCCCC1(Cc2ccc([N+](=O)[O-])cc2)C(=O)N(c2ccccc2)N(c2ccccc2)C1=O	n	-4.8	n	n
C=CCn1c(N2CCCCCC2)nc2c1c(=O)[nH]c(=O)n2C	n	n	n	n
CCOc1ccc(C(CCc2ccccc2)NC(=O)c2ccccc2)cc1OCC (stereo not drawn)	n	-5.13	n	n
